Compound activity as filed in PubChem BioAssay.
sPLA2-III inh: Blocks human group III sPLA2 activity. actives 0.56% (n = 370,000). QFRET BODIPY PC-A2 liposome hydrolysis, fluorescence. AID 743126. inhibition, % at 12.2 µM. Q9NZ20;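 active means inhibition above mean plus 3 SD of compounds lying within the high and low control bounds, cut at about 19% in these data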;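 further: 0% = median of test compound wells and 100% = no enzyme DMSO wells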
NRP1-CendR mod: modulators of CendR peptide binding to human neuropilin-1. O14786. FAM-RPARPAR peptide binding to NRP-1, fluorescence polarization. inhibition, % at 25 µM. actives 0.85% (n = 360,000). AID 602438;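 active means inhibition or corrected inhibition above about 18%, plus a signal ratio from 0.5 to 1.5, limit read from the data, passing the limit was not always enough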
KLK7 zymogen act: activators of human kallikrein-7 zymogen; P49862; purified proKLK7, EDANS-DABCYL substrate fluorescence; 100% is mature enzyme control, 0% vehicle; activation, % at 7 µM; actives 0.9% (n = 370,000);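 active means activation above the mean of all tested compounds plus 3 SD, computed per campaign excluding outliers beyond control limits, cut at about 13% in these data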
ADAM17 inh: ADAM17 inhibition, QFRET primary screen; P78536; recombinant ADAM17, EDANS/DABCYL FRET peptide cleavage; inhibition, % at 6.95 µM; actives 0.83% (n = 370,000); AID 720648;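 active means inhibition above the mean of compounds lying between control limits plus 3 SD, set per campaign, cut at about 8.5% in these data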;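 further: 0% = DMSO-only wells as the low control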
ADAM10 inh: inhibitors of human ADAM10; O14672; recombinant ADAM10, EDANS/DABCYL FRET peptide cleavage, 3 h; inhibition, % at 7 µM; actives 0.62% (n = 370,000);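 active means inhibition above a per-campaign cutoff equal to the mean of compounds falling between control-based bounds plus 3 SD, cut at about 20% in these data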;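 further: 0% = DMSO wells while the 100% control is not disclosed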
Target sequence (O14672 214-748 limits assumed): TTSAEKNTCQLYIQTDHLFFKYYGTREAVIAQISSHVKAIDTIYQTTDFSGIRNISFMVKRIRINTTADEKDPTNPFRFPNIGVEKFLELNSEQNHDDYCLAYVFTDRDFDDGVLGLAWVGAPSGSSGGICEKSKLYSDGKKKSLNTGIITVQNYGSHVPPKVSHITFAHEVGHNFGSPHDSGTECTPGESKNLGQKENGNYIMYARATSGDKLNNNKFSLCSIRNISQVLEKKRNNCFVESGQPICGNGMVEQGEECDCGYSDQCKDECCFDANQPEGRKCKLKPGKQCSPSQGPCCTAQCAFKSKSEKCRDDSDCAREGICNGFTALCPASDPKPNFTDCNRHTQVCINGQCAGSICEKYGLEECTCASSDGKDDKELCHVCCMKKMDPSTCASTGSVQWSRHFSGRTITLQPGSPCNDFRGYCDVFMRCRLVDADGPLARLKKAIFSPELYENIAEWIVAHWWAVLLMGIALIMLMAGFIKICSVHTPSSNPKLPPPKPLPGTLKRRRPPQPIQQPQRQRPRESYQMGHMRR
KLK7 act conf: proKLK7 activation, confirmation. activation, % at 7 µM. actives 68% (n = 3,200). shares compounds with KLK7 zymogen act. purified proKLK7, EDANS-DABCYL substrate fluorescence; scaled: vehicle 0, mature enzyme 100;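 active means activation, as change over the incubation, above the mean of all tested compounds plus 3 SD, cut at about 13% in these data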
EDANS interfere: counter-screen for kallikrein-7 activators: EDANS-DABCYL optical interference; actives 80% (n = 3,200); activation, % at 7 µM; shares compounds with KLK7 zymogen act; EDANS-DABCYL substrate fluorescence interference, no enzyme, 4 h; solvent 0%, active enzyme control 100%;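 active means activation above the all-compound mean plus 3 SD, ignoring values outside control-based bounds, cut at about 4.8% in these data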;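 further: value is the 4 h activation minus the activation read at time zero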
EDANS interf: counter-screen for kallikrein-7 activators: EDANS-DABCYL interference, dose response; AID 720493; shares compounds with KLK7 zymogen act; actives 20% (n = 250); EC50, µM; EDANS-DABCYL peptide fluorescence interference, no enzyme;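 active means compounds that raise the fluorescence signal in this interference counterscreen, with EC50 at or below 10 µM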;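 further: intact quenched peptide substrate alone read at 355 nm excitation and 520 nm emission; signal is fluorescence gain from T0 to T4 after four hours at room temperature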
* marks the source's active call; other numbers are inactive results; i = inactive; nt = no result given. The list is not random: actives were taken first. Their share in the collection is about 3.4%.

SMILES	sPLA2-III inh	NRP1-CendR mod	KLK7 zymogen act	ADAM17 inh	ADAM10 inh	KLK7 act conf	EDANS interfere	others
O=C(NC1CC2CCCC(C1)N2C(=S)Nc1ccccc1Cl)C1CC1 (stereo not given)	4	8	0	2	8	nt	nt
C=C(C)Cn1c2ccc(NC(=S)NCc3ccccc3F)cc2c(=O)n1C	4	6	-1	-350	i	nt	nt
CCCOc1ccc(/C=C2\SC(N)=NC2=O)cc1OC	-1	-19	18*	-6	-3	0	-2
CCOC(=O)N1CCN(C(=O)c2cc3c(=O)n4ccccc4nc3s2)CC1	2	12	17*	-239	i	90*	78*
COC(=O)[C@]12C[C@H](CC(=O)NCCC(C)C)C(=O)N(Cc3ccco3)C1=C[C@H](C(C)C)O[C@@H]2C1CC1	-7	nt	0	0	2	nt	nt
O=C(O)c1ccc(N/N=C/C2=Cc3ccccc3OC2)cc1	-35	3	15*	-10	-29	4	11*
Cc1cccc([C@@H]2[C@@H]3C(=O)N(Cc4ccccc4)C(=O)[C@@H]3[C@]3(Cc4ccc(Cl)cc4)C(=O)N(c4ccccc4)C(=O)N23)c1	-9	10	1	-3	7	nt	nt
COC(=O)[C@]12C[C@H](CC(=O)N3CCCC3)C(=O)N(CCc3ccc(OC)c(OC)c3)C1=C[C@H](C(C)C)O[C@@H]2C1CC1	11	nt	0	-4	-2	nt	nt
CCNC(=S)Nc1ccc2c(c1)c(=O)n(C)n2CC=C(C)C	12	-10	46*	i	i	31*	33*
COc1ccc(-c2ccc3nnc(SCC(=O)NCC4CCCO4)n3n2)cc1 (stereo not given)	2	-6	22*	-137	i	31*	18*	EDANS interf=>70
CCN(CC(=O)NCc1ccc(F)cc1)C(=O)/C=C/c1cc(OC)ccc1OC	-4	-3	69*	-361	i	60*	66*
COc1cc(/C=C/C(=O)c2ccccc2)cc(OC)c1OC	3	nt	nt	2	12	nt	nt
CCOC(=O)CNC(=O)N(C)[C@H]1C[C@H]2c3[nH]c4c(-c5cccc(C)c5)cccc4c3CCN2C(=O)[C@H]1[C@H](C)O	-10	nt	-10	-200	i	nt	nt
CCOC(=O)C1CCN(C(c2cc3c(C)ccc(C)c3[nH]c2=O)c2nnnn2C2CCCCC2)CC1 (stereo not given)	-2	-48	27*	-22	-63	1	0
CCOC(=O)c1cnn2c(C)cc(-c3ccccc3)nc12	2	-3	24*	-197	i	21*	32*
Cc1ccc(C)c(NC(=O)C(=O)NCCc2c[nH]c3ccccc23)c1	-69	-17	1	-5	-4	nt	nt
O=C(NNC(=O)c1cccc2ccccc12)c1ccc(Cl)cc1Cl	-18	5	0	-3	-4	nt	nt
COc1ccc(C(=O)OCCCN(C)C2CN(Cc3cn(Cc4ccccc4F)nn3)S(=O)(=O)C2)cc1OC (stereo not given)	-1	nt	0	0	3	nt	nt
COc1ccc(OC)c(/C=C/C(=O)OCC(=O)N2CCCCC2)c1	3	3	22*	-44	-157	14*	14*
CCOc1ccc(/C(O)=C2/C(=O)C(=O)N(c3ccccn3)C2c2ccc(C)cc2)c(C)c1 (stereo not given)	-18	3	17*	-2	0	32*	32*
COc1cc(/C=C2\Oc3cc(O)ccc3C2=O)ccc1O	-25	-135	55*	-29	-115	36*	36*
O=C(NCc1ccccc1)c1cc(C2CCCCN2C(=O)CCCc2ccccc2)on1 (stereo not given)	-7	-2	0	3	6	nt	nt
Cc1n[nH]c(C)c1S(=O)(=O)NCCc1ccccc1F	3	nt	0	-3	-3	nt	nt
Cc1cc(=O)oc2cc(OCC(=O)N3CCOCC3)c(Cl)cc12	-1	-1	18*	i	i	33*	24*	EDANS interf=>70
CC(=O)c1ccc(-c2ccc(C(=O)N3CCC(C(N)=O)CC3)o2)cc1	13	-9	24*	i	i	27*	29*
COCCNC(=S)NCCCNc1nc2cc3c(cc2cc1C#N)OCO3	-2	2	25*	i	i	14*	19*
